Measurements as given in the supplement of paper PMC6555819.

test system: PPARg:RXRa DBDmut IVT, anti-RXR (DBD mutation: RXRa K156A/R161A, NR concentration 270 nM, RXRa partner concentration 90 nM); test: PBM binding z-score (relative to random genomic background probes); higher = stronger binding; sequences stand for … in GC…GCGATTGACAGCGTAGAATGAAGG
Procedure, shortened: (§1)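 On custom Agilent 4×180K arrays, double-stranded probes with 34-nt variable regions carried direct-repeat seeds, single-nucleotide variants, half-site ablations or random human genomic background. Ligand-free nuclear receptor dimers were applied for 1 h, and binding was read with antibodies against each partner (one per run). Binding z-scores come from regression-normalized fluorescence, with the random background probes as reference.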

Sequence	PBM binding z-score
TCCATTAGTTGAAGGGCAACCGACGAGTCCGTTT	2.37
CCTAGTTCGTCAAGGTCACACACGCTATAGGTAC	1.21
CCTATTAGTTGACCACAAGGGCAACCGAAGCTCG	0.687
CCTATTAGTTGACCATAAGGGCAACCGCAGCTCG	0.361
TCTGCTAGGTCAGTTGGTAAGCTAACGAGCTGCC	2.46
GCAGACAGGTGAAACGCAGGTAACTCAAGGTGGC	1.07
CCTCGGAGGACAACAGGCGGTCAGAGCTGCCAGA	-0.178
TCTTGTAGATCAAAAGAGGTTAAGAAAGTGCGCT	1.47
CCTACTGGGCCAAAAAGGTCATTGAAGCCGATAA	3.62
CAAACTAGGTCACGGAAGGTCAAAGTCGAATGAC	8.57
AGAATGAGGTTGTACGTAGATCAGGGAAGAAAGT	-0.0167
GTATCAAGGTGAATAGGTCGTTGATGAGTAGGCG	3.31
AGAACGAGGGCACGCTGAGATGATAGCAGAGTAG	4.28
AGTCAAAGTTCATCTAGATAACGTAAGATATGCT	0.216
CGAACTAGGTCAGAACAGGAGAGTGAAGGATGAT	7.25
CAAACTAGGTGACCGGAAGGTCAAAGTCCGCATG	7.47
ACAGACAGGTGAGTGAAGGAAACTCAGCTGGACG	0.214
ATCCCAAGGTGATCGTGAGGTCGTTGATACTAAC	0.258

test system: PPARg:RXRa IVT, anti-PPARg (NR concentration 270 nM, RXRa partner concentration 90 nM); test: as above
Procedure, shortened: as §1

Sequence	PBM binding z-score
AATACAGGGCCACTAGGCCAGAGTAGGTACGAAT	2.42
TCTTGTAAATCAGCAGGTTAAGAAAGCTGGCCAA	-0.234
ACTATTAGTTGACTTAGGGCAACCGTTACGACGC	0.527
CAAACTAGGTCCCGAAAGGTCAAAGTCGAATGAC	4.78
CGTCCACGGTCAGCAGGTCAGTGAAAGCGACGTG	0.748
ATCGAAAGGTCGGAGGTGAGTATACCCACCCGAA	1.78
GCTTACGGGTCAAAGGTTATTGCATGAATAGAAT	5.79
ATTCGGAGGACAAAGGTCAGAGCTACGCCAGTGA	3.74
GGTAGCAGGCCATTTGGGTCACTCAATGACGGGC	2.81
GATACAGGGTCAGCTCGAGGCCAGAGTATGGAAA	2.36
GCTTGTAGATCAAGGTTAAGATAGACTAAGCTAA	1.14
ACTATTAGATGAGACGAGGGCAACCGATAGGTTG	0.591
AATACAGGGTCAACGTAGGCCAGAGTACGCACAG	4.2
GCATGTAGGTAATACAAGGTGAAAGTCCGATTGT	4.28
TCTATTAGTTGACGGGCAACCGACGAGTCCGTTT	0.118
GCTTTTAGATCAAGGTTAAGAAAGACTAAGCTAA	0.787
TCGAGTAGGTTACCAATGGGGCATTCTGCTTTCT	2.53
CCTAGCGGGCCAGGGTCACTCAAGCATTTCGCTT	0.39
GCTTGTAGATCAAGGATAAGAAAGACTAAGCTAA	-0.0525
ATATGTAGGTTAAGGGTCATCCAGGTTGGTTCGC	8.22

Sequence	PBM binding z-score
ACAGACAGGTGAGTGAAGGTAACTCACCTGGACG	1.01
CGAACTAGGTCAGAACAGGTCAGTGAAGGATGAT	7.16
TCCATTAGTTGAAGGGCAACCGACGAGTCCGTTT	0.637
CCTAGTTCGTCAAGGTCACACACGCTATAGGTAC	2.33
CCTATTAGTTGACCACAAGGGCAACCGAAGCTCG	0.913
CCTATTAGTTGACCATAAGGGCAACCGCAGCTCG	0.808
TCTGCTAGGTCAGTTGGTAAGCTAACGAGCTGCC	2.46
GCAGACAGGTGAAACGCAGGTAACTCAAGGTGGC	0.401
CCTCGGAGGACAACAGGCGGTCAGAGCTGCCAGA	-0.851
TCTTGTAGATCAAAAGAGGTTAAGAAAGTGCGCT	0.83
CCTACTGGGCCAAAAAGGTCATTGAAGCCGATAA	3.97
CAAACTAGGTCACGGAAGGTCAAAGTCGAATGAC	8.97
AGAATGAGGTTGTACGTAGATCAGGGAAGAAAGT	0.566
GTATCAAGGTGAATAGGTCGTTGATGAGTAGGCG	4.02
AGAACGAGGGCACGCTGAGATGATAGCAGAGTAG	3.41
AGTCAAAGTTCATCTAGATAACGTAAGATATGCT	2.84
CGAACTAGGTCAGAACAGGAGAGTGAAGGATGAT	7.15
CAAACTAGGTGACCGGAAGGTCAAAGTCCGCATG	7.68
ACAGACAGGTGAGTGAAGGAAACTCAGCTGGACG	0.274
ATCCCAAGGTGATCGTGAGGTCGTTGATACTAAC	0.592
